Experimental data: the supplement of paper PMC8728848
The sample as a whole holds a higher share of the strongest signals than the screen did.

Experiments:
Experiment in all cases: glycan array binding signal (z-score within array); higher = stronger binding
Conditions in all cases: glycan notation: IUPAC condensed, linker removed
Fuc(a1-2)Gal(b1-4)Glc6S = target: Fuc(a1-2)Gal(b1-4)Glc6S
Method in brief: (§1)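 Glycan array data came from 3228 arrays in the Consortium for Functional Glycomics database, and only arrays with an available protein sequence were kept. Glycan names were put into IUPAC-condensed notation, and columns mapping to the same glycan were averaged. The binding signal is a within-array Z-score, averaged across arrays of one protein sequence run at different concentrations or buffers and across linkers. A negative Z-score can be read as non-binding.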

[1] = target: Fuc(a1-2)[Gal(a1-3)]Gal(b1-4)GlcNAc
Method in brief: as §1

[2] = target: Fuc(a1-2)[Gal(a1-3)]Gal(b1-4)GlcNAc(b1-3)[Fuc(a1-2)[Gal(a1-3)]Gal(b1-4)GlcNAc(b1-6)]GalNAc
Method in brief: as §1

[3] = target: Fuc(a1-2)[Gal(a1-3)]Gal(b1-4)[Fuc(a1-3)]GlcNAc(b1-3)GalNAc
Method in brief: as §1

[4] = target: Fuc(a1-3)[Gal(b1-4)]GlcNAc(b1-4)Gal(b1-4)[Fuc(a1-3)]GlcNAc
Method in brief: as §1

[5] = target: Gal(a1-3)Gal(b1-4)GlcNAc(b1-2)Man(a1-3)[Gal(a1-3)Gal(b1-4)GlcNAc(b1-2)Man(a1-6)]Man(b1-4)GlcNAc(b1-4)GlcNAc
Method in brief: as §1

[6] = target: Gal(a1-3)Gal(b1-4)GlcNAc(b1-6)GalNAc
Method in brief: as §1

[7] = target: Gal(a1-3)Gal(b1-4)[Fuc(a1-3)]GlcNAc(b1-2)Man(a1-3)[Gal(a1-3)Gal(b1-4)[Fuc(a1-3)]GlcNAc(b1-2)Man(a1-6)]Man(b1-4)GlcNAc(b1-4)GlcNAc
Method in brief: as §1

[8] = target: Gal(b1-3)[Neu5Ac(a2-6)]GlcNAc(b1-4)Gal(b1-4)Glc
Method in brief: as §1

[9] = target: Gal(b1-4)GalNAc(a1-3)[Fuc(a1-2)]Gal(b1-4)GlcNAc
Method in brief: as §1

Gal(b1-4)GlcNAc = target: Gal(b1-4)GlcNAc
Method in brief: as §1

Gal(b1-4)GlcNAc(b1-2)Man = target: Gal(b1-4)GlcNAc(b1-2)Man
Method in brief: as §1

[10] = target: Gal(b1-4)GlcNAc(b1-2)Man(a1-6)[Man(a1-3)]Man(b1-4)GlcNAc(b1-4)GlcNAc
Method in brief: as §1

[11] = target: Gal(b1-4)GlcNAc(b1-2)[Gal(b1-4)GlcNAc(b1-4)]Man(a1-3)[Gal(b1-4)GlcNAc(b1-2)[Gal(b1-4)GlcNAc(b1-6)]Man(a1-6)]Man(b1-4)GlcNAc(b1-4)GlcNAc
Method in brief: as §1

[12] = target: Gal(b1-4)GlcNAc(b1-3)Gal(b1-4)Glc
Method in brief: as §1

[13] = target: Gal(b1-4)GlcNAc(b1-3)Gal(b1-4)GlcNAc(b1-2)[Gal(b1-4)GlcNAc(b1-3)Gal(b1-4)GlcNAc(b1-6)]Man(a1-6)[Gal(b1-4)GlcNAc(b1-3)Gal(b1-4)GlcNAc(b1-2)Man(a1-3)]Man(b1-4)GlcNAc(b1-4)GlcNAc
Method in brief: as §1

[14] = target: Gal(b1-4)GlcNAc(b1-3)Gal(b1-4)GlcNAc(b1-3)Gal(b1-4)GlcNAc
Method in brief: as §1

[15] = target: Gal(b1-4)GlcNAc(b1-3)Gal(b1-4)GlcNAc(b1-3)Gal(b1-4)GlcNAc(b1-2)[Gal(b1-4)GlcNAc(b1-3)Gal(b1-4)GlcNAc(b1-3)Gal(b1-4)GlcNAc(b1-6)]Man(a1-6)[Gal(b1-4)GlcNAc(b1-3)Gal(b1-4)GlcNAc(b1-3)Gal(b1-4)GlcNAc(b1-2)Man(a1-3)]Man(b1-4)GlcNAc(b1-4)[Fuc(a1-6)]GlcNAc
Method in brief: as §1

[16] = target: Gal(b1-4)GlcNAc(b1-3)Gal(b1-4)GlcNAc(b1-3)Gal(b1-4)GlcNAc(b1-3)Gal(b1-4)GlcNAc(b1-3)Gal(b1-4)GlcNAc(b1-2)[Gal(b1-4)GlcNAc(b1-3)Gal(b1-4)GlcNAc(b1-3)Gal(b1-4)GlcNAc(b1-3)Gal(b1-4)GlcNAc(b1-3)Gal(b1-4)GlcNAc(b1-6)]Man(a1-6)[Gal(b1-4)GlcNAc(b1-3)Gal(b1-4)GlcNAc(b1-3)Gal(b1-4)GlcNAc(b1-3)Gal(b1-4)GlcNAc(b1-3)Gal(b1-4)GlcNAc(b1-2)Man(a1-3)]Man(b1-4)GlcNAc(b1-4)[Fuc(a1-6)]GlcNAc
Method in brief: as §1

[17] = target: Gal(b1-4)GlcNAc(b1-3)[Gal(b1-4)GlcNAc(b1-6)]Gal(b1-4)GlcNAc
Method in brief: as §1

Gal3S(b1-4)GlcNAc6S = target: Gal3S(b1-4)GlcNAc6S
Method in brief: as §1

Gal3S4S(b1-4)GlcNAc = target: Gal3S4S(b1-4)GlcNAc
Method in brief: as §1

Gal3S6S(b1-4)GlcNAc = target: Gal3S6S(b1-4)GlcNAc
Method in brief: as §1

[18] = target: GalNAc(b1-3)Gal(a1-6)Gal(b1-4)Glc
Method in brief: as §1

GalNAc(b1-3)GalNAc = target: GalNAc(b1-3)GalNAc
Method in brief: as §1

[19] = target: GlcNAc(b1-3)Gal(b1-4)GlcNAc(b1-3)[GlcNAc(b1-3)Gal(b1-4)GlcNAc(b1-3)]GalNAc
Method in brief: as §1

[20] = target: Man(a1-2)Man(a1-3)[Man(a1-2)Man(a1-6)]Man(a1-6)[Man(a1-3)[Man(a1-6)]Man(a1-6)]Man(b1-4)GlcNAc(b1-4)GlcNAc
Method in brief: as §1

[21] = target: Man(a1-2)Man(a1-3)[Man(a1-6)]Man(a1-6)[Man(a1-2)Man(a1-3)]Man(b1-4)GlcNAc(b1-4)GlcNAc
Method in brief: as §1

[22] = target: Man(a1-2)Man(a1-6)[Man(a1-3)]Man(a1-6)[Man(a1-2)Man(a1-2)Man(a1-3)]Man(b1-4)GlcNAc(b1-4)GlcNAc
Method in brief: as §1

Man(a1-3)[Man(a1-6)]Man = target: Man(a1-3)[Man(a1-6)]Man
Method in brief: as §1

[23] = target: Man(a1-3)[Man(a1-6)]Man(a1-6)[Man(a1-2)Man(a1-3)]Man(b1-4)GlcNAc(b1-4)GlcNAc
Method in brief: as §1

[24] = target: Man(a1-3)[Man(a1-6)]Man(a1-6)[Man(a1-3)]Man
Method in brief: as §1

[25] = target: Man(a1-3)[Man(a1-6)]Man(a1-6)[Man(a1-3)]Man(b1-4)GlcNAc(b1-4)GlcNAc
Method in brief: as §1

[26] = target: Man(a1-3)[Man(a1-6)]Man(b1-4)GlcNAc(b1-4)GlcNAc
Method in brief: as §1

[27] = target: Man(a1-3)[Man(a1-6)]Man(b1-4)GlcNAc(b1-4)[Fuc(a1-6)]GlcNAc
Method in brief: as §1

[28] = target: Neu5Ac(a2-3)Gal(b1-3)GalNAc(b1-4)[Neu5Ac(a2-8)Neu5Ac(a2-3)]Gal(b1-4)Glc
Method in brief: as §1

[29] = target: Neu5Ac(a2-3)Gal(b1-4)GlcNAc(b1-3)Gal(b1-4)GlcNAc(b1-2)Man(a1-3)[Neu5Ac(a2-3)Gal(b1-4)GlcNAc(b1-3)Gal(b1-4)GlcNAc(b1-2)Man(a1-6)]Man(b1-4)GlcNAc(b1-4)GlcNAc
Method in brief: as §1

[30] = target: Neu5Ac(a2-3)Gal(b1-4)GlcNAc(b1-3)Gal(b1-4)GlcNAc(b1-3)GalNAc
Method in brief: as §1

[31] = target: Neu5Ac(a2-3)[GalNAc(b1-4)]Gal(b1-4)GlcNAc(b1-3)GalNAc
Method in brief: as §1

[32] = target: Neu5Ac(a2-6)Gal(b1-4)GlcNAc(b1-2)Man(a1-3)Man(b1-4)GlcNAc(b1-4)GlcNAc
Method in brief: as §1

[33] = target: Neu5Ac(a2-6)Gal(b1-4)GlcNAc(b1-2)Man(a1-3)[GlcNAc(b1-4)][Neu5Ac(a2-6)Gal(b1-4)GlcNAc(b1-2)Man(a1-6)]Man(b1-4)GlcNAc(b1-4)GlcNAc
Method in brief: as §1

[34] = target: Neu5Ac(a2-6)Gal(b1-4)GlcNAc(b1-3)Gal(b1-4)GlcNAc(b1-3)Gal(b1-4)GlcNAc(b1-2)Man(a1-3)[Neu5Ac(a2-6)Gal(b1-4)GlcNAc(b1-3)Gal(b1-4)GlcNAc(b1-3)Gal(b1-4)GlcNAc(b1-2)Man(a1-6)]GalNAc
Method in brief: as §1

[35] = target: Neu5Ac(a2-6)GalNAc(b1-4)GlcNAc6S
Method in brief: as §1

[36] = target: Neu5Ac(a2-8)Neu5Ac(a2-3)Gal(b1-3)GalNAc(b1-4)[Neu5Ac(a2-3)]Gal(b1-4)Glc
Method in brief: as §1

[37] = target: Neu5Ac(a2-8)Neu5Ac(a2-3)Gal(b1-4)GlcNAc
Method in brief: as §1

[38] = target: Neu5Ac(a2-8)Neu5Ac(a2-8)Neu5Ac
Method in brief: as §1

Neu5Ac(b1-6)GalNAc = target: Neu5Ac(b1-6)GalNAc
Method in brief: as §1

[39] = target: Neu5Gc(a2-3)Gal(b1-3)[Fuc(a1-4)]GlcNAc
Method in brief: as §1

[40] = target: Neu5Gc(a2-6)Gal(b1-4)GlcNAc
Method in brief: as §1

B1: GNA (Galanthus nivalis), P30617 (protein)
chain: MAKASLLILAAIFLGVITPSCLSDNILYSGETLSTGEFLNYGSFVFIMQEDCNLVLYDVDKPIWATNTGGLSRSCFLSMQTDGNLVVYNPSNKPIWASNTGGQNGNYVCILQKDRNVVIYGTDRWATGTHTGLVGIPASPPSEKYPTAGKIKLVTAK
glycan array binding signal (z-score) (Fuc(a1-2)Gal(b1-4)Glc6S): -0.048 | glycan array binding signal (z-score) [1]: -0.241 | glycan array binding signal (z-score) [2]: -0.171 | glycan array binding signal (z-score) [3]: -0.127 | glycan array binding signal (z-score) [4]: -0.127 | glycan array binding signal (z-score) [5]: 2.17 | glycan array binding signal (z-score) [6]: -0.182 | glycan array binding signal (z-score) [7]: -0.106 | glycan array binding signal (z-score) [8]: -0.195 | glycan array binding signal (z-score) [9]: -0.192 | glycan array binding signal (z-score) (Gal(b1-4)GlcNAc): -0.172 | glycan array binding signal (z-score) (Gal(b1-4)GlcNAc(b1-2)Man): -0.167 | glycan array binding signal (z-score) [10]: 3.11 | glycan array binding signal (z-score) [11]: 0.166 | glycan array binding signal (z-score) [12]: -0.076 | glycan array binding signal (z-score) [13]: -0.093 | glycan array binding signal (z-score) [14]: -0.163 | glycan array binding signal (z-score) [15]: -0.116 | glycan array binding signal (z-score) [16]: -0.018 | glycan array binding signal (z-score) [17]: -0.21 | glycan array binding signal (z-score) (Gal3S(b1-4)GlcNAc6S): 0.332 | glycan array binding signal (z-score) (Gal3S4S(b1-4)GlcNAc): -0.065 | glycan array binding signal (z-score) (Gal3S6S(b1-4)GlcNAc): -0.101 | glycan array binding signal (z-score) [18]: -0.142 | glycan array binding signal (z-score) (GalNAc(b1-3)GalNAc): -0.175 | glycan array binding signal (z-score) [19]: -0.172 | glycan array binding signal (z-score) [20]: 6.07 | glycan array binding signal (z-score) [21]: 2.23 | glycan array binding signal (z-score) [22]: 3.2 | glycan array binding signal (z-score) (Man(a1-3)[Man(a1-6)]Man): 4.73 | glycan array binding signal (z-score) [23]: 5.86 | glycan array binding signal (z-score) [24]: 3.04 | glycan array binding signal (z-score) [25]: 5.35 | glycan array binding signal (z-score) [26]: 9.48 | glycan array binding signal (z-score) [27]: 6.97 | glycan array binding signal (z-score) [28]: -0.155 | glycan array binding signal (z-score) [29]: 0.02 | glycan array binding signal (z-score) [30]: -0.172 | glycan array binding signal (z-score) [31]: -0.073 | glycan array binding signal (z-score) [32]: -0.17 | glycan array binding signal (z-score) [33]: -0.182 | glycan array binding signal (z-score) [34]: -0.029 | glycan array binding signal (z-score) [35]: -0.173 | glycan array binding signal (z-score) [36]: -0.169 | glycan array binding signal (z-score) [37]: -0.178 | glycan array binding signal (z-score) [38]: -0.155 | glycan array binding signal (z-score) (Neu5Ac(b1-6)GalNAc): -0.21 | glycan array binding signal (z-score) [39]: -0.154 | glycan array binding signal (z-score) [40]: -0.116
